PMC13494018
A number with no mark means an inactive call. No rule for the calls is given here.

B1: design_391_ca6baf5d-2451-47ba-bffc-fc886679966a_1193_dldesign_0_cycle1_af2pred (protein)
chain: AAARQAALLAQAEALRAQAVALADGTAEEQQALLQQIVDLAQAHPDMSPETWAALNAALAAASSAYIRAARA
B2: design_391_ca6baf5d-2451-47ba-bffc-fc886679966a_1188_dldesign_0_cycle1_af2pred (protein)
chain: AAAEEIAARNGEALARQAAAASPEDAAAIAENALQMARASPLFAPAARKAVEAAAETIAKEDPERGEALLREGLAAVEAIEA
B3: design_391_ca6baf5d-2451-47ba-bffc-fc886679966a_1601_dldesign_0_cycle1_af2pred (protein)
chain: STLQELVDAAKEALAAAGELYRLDPERGEALRKQVWALLIAGLRDPATAAADKAKIEALKAEAEALVAELK
B4: design_391_ca6baf5d-2451-47ba-bffc-fc886679966a_1483_dldesign_0_cycle1_af2pred (protein)
chain: SEAAAKEKKAIEAIKKAAADAEAMLQSLIAAGMPAANARAVVTTMTTAARTAAKEAGTEAAKKAAKEAIAKIEAAGKAAEAQLAAQAA
B5: design_391_ca6baf5d-2451-47ba-bffc-fc886679966a_1313_dldesign_0_cycle1_af2pred (protein)
chain: MEEARRRAEELLRRVRELAARAAKAAAAGDVAEAQRLLAEALEALAELSRLGREVGPEGRELVREGNRAVAAAARAALAAARAA
B6: design_391_ca6baf5d-2451-47ba-bffc-fc886679966a_1257_dldesign_0_cycle1_af2pred (protein)
chain: SAAAAAAARAAKAAADAEQLKALGDAAIAQLAADPSMAPQARAVAAMARAAAEGYAADPATAAAAEAARATAERVAAAAAAAA
B7: design_391_ca6baf5d-2451-47ba-bffc-fc886679966a_294_dldesign_0_cycle1_af2pred (protein)
chain: AAEEAAEKAVEEAEKALEKAKAHLAKYPDSLAAKAAVALAKTMLAAAKEVAEEGNLEELERTLESVRKATEEMDKLLAADEAAAA
B8: design_391_ca6baf5d-2451-47ba-bffc-fc886679966a_926_dldesign_0_cycle1_af2pred (protein)
chain: AEAAAQKALATAMAKALKKRGEELLKEAKTASAEEAKKLLDNFVKLGEVLAAGAPPEVGAEVKAATEKYSAEMQAVIDAKAA
B9: design_391_ca6baf5d-2451-47ba-bffc-fc886679966a_1195_dldesign_0_cycle1_af2pred (protein)
chain: SLYDEALKYAMQAANLGYEADPELAKKLRQAAIALAQGKIDEAIALLKEAKELAKKYPEKEPEIKELIDKAIELANKIK
B10: design_391_ca6baf5d-2451-47ba-bffc-fc886679966a_1141_dldesign_0_cycle1_af2pred (protein)
chain: APAAATARAVGKRAQAAAKKLAKAGTKEVAKEAKKLAEKAKELEKEAIANAADTAVSGAKILEILKLLDEANKLLKKY
B11: design_391_ca6baf5d-2451-47ba-bffc-fc886679966a_968_dldesign_0_cycle1_af2pred (protein)
chain: AAAQQQLRDQARKLLEQAAKRAKEAGNEEAAKEAKEAAKLLKEGGSLGEAAVEASRAHAAAVRFGDEETAALAQAALKLLSQAA
B12: design_391_ca6baf5d-2451-47ba-bffc-fc886679966a_1527_dldesign_0_cycle1_af2pred (protein)
chain: AEERAEEVRRRAEELRARALALIAEDPGAGMAYAVEAARELSEYGRAHPEVAEAAGEAANDVLSAASRAAMAVYAA
B13: design_391_ca6baf5d-2451-47ba-bffc-fc886679966a_888_dldesign_0_cycle1_af2pred (protein)
chain: AAAAAAAAAAAAAAAAALARAEELAAAASPEVRALIEAHGIAGRIMFMYTLGARAAAADPARGAELLADARALLAAAQAASRAA
B14: design_391_ca6baf5d-2451-47ba-bffc-fc886679966a_1034_dldesign_0_cycle1_af2pred (protein)
chain: ADAAAQALSQAFELAAQALTKTGSDEANAALQAVTRAMADPAKLPEAIAAAKKAAAAYPEVKALMDQAIKELEKAAELAKAA
B15: design_391_ca6baf5d-2451-47ba-bffc-fc886679966a_1760_dldesign_0_cycle1_af2pred (protein)
chain: KEETQRVMVEATRVINRVAALVIAHPELTEAAALIQQALALLEQAKELLEAGEEEKALELAKQALELAKKALEIAESAL
B16: design_391_ca6baf5d-2451-47ba-bffc-fc886679966a_866_dldesign_0_cycle1_af2pred (protein)
chain: SMEEEKKKEAEKKAQSYLKSVEVWATATISAIAQGVVGAQMLANLKKKSEEAIKKLKELGTEEGKKAAEKVKAYLAKAEAAA
B17: design_391_ca6baf5d-2451-47ba-bffc-fc886679966a_707_dldesign_0_cycle1_af2pred (protein)
chain: AEEEERERRAEEVRRWAEERAAQARALAAQDPQAGLALALEAMEELRELRERDPAVAEAAREGEQLMAEIAAQAAKAATA
B18: design_391_ca6baf5d-2451-47ba-bffc-fc886679966a_1281_dldesign_0_cycle1_af2pred (protein)
chain: AAQEVQERAREVAARAEALAAAAAADPAAARLARSAAHFARLAAELAPTDLPLAQQALEVAESLLAEAEALLAARRA
B19: design_391_ca6baf5d-2451-47ba-bffc-fc886679966a_1360_dldesign_0_cycle1_af2pred (protein)
chain: DYTERAKAALKSAIENMAKAAIEAAKEDAEKGKEKLKQLKELSEQMIAIAASLDPALAKEIKAYAEEQIKKVEEAIKKAK

Target: CD276, Q5ZPR3
Sequence (Q5ZPR3 whole entry): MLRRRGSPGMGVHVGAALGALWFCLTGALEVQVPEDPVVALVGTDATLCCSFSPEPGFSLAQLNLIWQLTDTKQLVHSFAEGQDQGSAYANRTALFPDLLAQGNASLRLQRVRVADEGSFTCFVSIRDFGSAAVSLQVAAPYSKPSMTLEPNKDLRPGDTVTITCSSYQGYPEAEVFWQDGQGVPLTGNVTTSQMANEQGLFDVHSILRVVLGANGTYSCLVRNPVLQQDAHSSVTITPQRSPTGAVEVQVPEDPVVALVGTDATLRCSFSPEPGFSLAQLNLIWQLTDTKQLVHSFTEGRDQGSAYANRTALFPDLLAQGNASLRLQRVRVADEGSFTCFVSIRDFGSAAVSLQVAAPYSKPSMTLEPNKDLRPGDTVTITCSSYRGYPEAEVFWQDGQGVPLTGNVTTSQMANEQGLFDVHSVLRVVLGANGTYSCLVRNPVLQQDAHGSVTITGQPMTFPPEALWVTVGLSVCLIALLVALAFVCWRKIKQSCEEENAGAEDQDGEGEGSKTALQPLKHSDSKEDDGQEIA

| Binder | binding in a display sort |
| --- | --- |
| B1 | not found |
| B2 | not found |
| B3 | not found |
| B4 | not found |
| B5 | not found |
| B6 | not found |
| B7 | not found |
| B8 | not found |
| B9 | not found |
| B10 | not found |
| B11 | not found |
| B12 | not found |
| B13 | not found |
| B14 | not found |
| B15 | not found |
| B16 | not found |
| B17 | not found |
| B18 | not found |
| B19 | not found |
